Reference: the supplement of paper PMC10338343
± gives the standard deviation.

These sequences were tested on MILI (PIWIL2) piRISC loaded with L1MC piRNA (26 nt) (assay: pre-steady-state target cleavage rate (min^-1); guide: L1MC piRNA 5'p-UAACUAAAUACUAUGCAAGCUGUAGG; MIWI and MILI are mouse PIWI proteins and EfPiwi is from a freshwater sponge; tags in brackets are library labels; higher = faster piRNA-guided slicing of the target). Conditions: auxiliary factor: 500 nM mouse GTSF1.
How it was run: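 Cleave-'n-Seq: 1 nM active affinity-purified piRISC with one synthetic guide and 0.1 nM transcribed, DNA-blocked target RNA library were mixed, with or without 500 nM GTSF1 partner protein, in HEPES–potassium acetate buffer at 33 °C for 0–8 or 0–960 min. Uncleaved targets were sequenced and normalised to depth and to weakly complementary targets, three trials were pooled, and k3 was capped at 0.0001 min^-1. The pre-steady-state cleavage rate was fitted […].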

Row | Sequence | pre-steady-state target cleavage rate
1 | UCCUGGAUGUCGAAGCAUAGUAUUUAGUUC [g2:g16:cont:t1C] | 0.0284 ± 0.0076
2 | UCCUGGAUCAGCUUCGAUAGUAUUUAGAAA | 0.0608 ± 0.017
3 | UCCUGGAUGUGCUACCAUAGUAUUUAGUAA | 0.0454 ± 0.011
4 | UCCUGGAUGUCGAUGCAUAGCAUUUAGUUA | 0.0232 ± 0.0085
5 | UCCUCCUACAGCUUGCAUUGUAUUUUCAAA | 0.0415 ± 0.012
6 | UCCUGGAUGUCGAUCCAUAGUAUUUAGUUA | 0.00686 ± 0.0039
7 | UCCUGGUACAGCUUGCUAUGUAUUUAGUAA | 0.00603 ± 0.0046
8 | UCCUGGAUGUCGAAGCAUAGUAUUAUGUUA | 0.00859 ± 0.0044
9 | UCCUGCUACACGAUGCAUAGUAUUUUCAAA | 0.117 ± 0.034
10 | UCCUGGAUGUCGUUGCAUAGUAUUUACGUUA | 0.231 ± 0.064
11 | UCCUGGAUCAGCAACCAUAGUAUUUAGUUA | 0.116 ± 0.013
12 | UCCUGGAACAGCUAGCAUAGUAUUUACUUA | 0.0669 ± 0.016
13 | UCCUGGAUGUCGAAGCAUAGUCUUUAGUUA | 0.0102 ± 0.0051
14 | UCCUGGAUCACGAUGCAUAGUAUUUUCAAA | 0.0499 ± 0.012
15 | UCCUGGAUGUCGAACGAUAGUAUUUAGUAA [g3:g14:cont:t1A] | < 0.0001
16 | UCCUGCUACUCGUUGCAUAGUAUUUUCAAA | 0.0428 ± 0.014
17 | UCCUGGAUGUCGAUGCAUAGUAUUUAGAUUA | 0.0599 ± 0.016
18 | UCCUGGAUGUCCUUGCAUAGUAUUAUCUUA | 0.0177 ± 0.0079

Row | Sequence | pre-steady-state target cleavage rate
19 | UCCUCCUACAGCUUGCUAUGUAUUUACAAA | 0.00653 ± 0.0036
20 | UCCUGGAUGUCCUAGCAUAGUAUUUAGUAA | 0.143 ± 0.031
21 | UCCUGCUACACGUUGCAUAGUAUUUACAAA | 0.0287 ± 0.01
22 | UCCUGGAACAGCUUCGAUAGUAUUUAGAAA | 0.0923 ± 0.021
23 | UCCUGGUUCAGCUUGCAUAGUAUUUUCAAA | 0.0427 ± 0.016
24 | UCCUCCUACAGCUACGAUAGUAUUUACAAA | 0.0587 ± 0.019
25 | UCCUGGAACAGCUUGCAUAGAUUUUAGUAA | 0.0259 ± 0.0091
26 | UCCUGGUACAGCUUGCAUAGUUUAUAGUUA | 0.0525 ± 0.018
27 | UCCUGCUAGAGCUUGCAUAGUAUUUUCAAA | 0.0124 ± 0.0058
28 | UCCUGGUACAGCUUGCAAUGUAUUUACAAA | 0.00784 ± 0.0049
29 | UCCUGGAUGUGCUUGGAUUGUAUUUAGUUA | 0.00469 ± 0.0044
30 | UCCUGGAUGUCGAUGCAUAGUAUUUUCUUA | 0.011 ± 0.006
31 | UCCUGGUACAGCUUGGAUAGAAUUUAGUUA | 0.0709 ± 0.025
32 | UCCUGGAACAGCUUGCAUAGUAUAUUCAAA | 0.0758 ± 0.022
33 | UCCUGGAAGAGCUUGCAUAGUAUUUAGAAA | 0.109 ± 0.025
34 | UCCUGGAUGUCGAUGCAUAGUAUUUAGAAA | 0.0516 ± 0.015
35 | UCCUGGUACAGCUUGCAUAGUAUUGUAGUUA | 0.233 ± 0.055
